# Out of some 48,000 compounds screened, about 13,000 (27%) showed an effect of 50% or more. The list shows a part of the results.
# System: Wolbachia pipientis
# Assay: Anti-Wolbachia Cell-Based Screen
# Assay type: functional
# Set-up: scale not given: in the data most compounds retested in dose-response had high values
# Settings: 5 µM
row,SMILES,Percent Effect [%]
1,Cc1nccn1Cc1nnc(C2CCCN(Cc3cccnc3)C2)n1C (stereo unspecified),-3.702
2,CC(C)c1nc(CNC2CCCN(c3cccnn3)C2)no1 (stereo unspecified),9.914
3,Cc1cc(CC(C)NC(=O)Cc2cc(F)ccc2C)[nH]n1 (stereo unspecified),-12.96
4,Cc1ccc(N2CCCC3(COCCN(c4cnccn4)C3)C2)nn1 (stereo unspecified),122.4
5,c1ccc(-c2nc3c(c(NCc4nnc5n4CCC5)n2)CCNC3)cc1,90.53
6,CCC1CCCCCN1C(=O)c1ccc(N2CCC(O)CC2)cc1 (stereo unspecified),94.71
7,CCS(=O)(=O)N1CC[C@@H]2[C@H](CC1)N(Cc1cccnc1)CCS2(=O)=O.O=C(O)C(F)(F)F.O=C(O)C(F)(F)F,110.8
8,CCc1nc(C2CCCN(c3nccc(N4CCCC4)n3)C2)no1 (stereo unspecified),-11.44
9,Cc1ccc(NC2CCN(C(=O)c3ccc(F)c(C)c3)CC2)nn1,89.48
10,Cc1nn(-c2ccccc2)cc1C(=O)N1CCCN2CCCC2C1 (stereo unspecified),6.19
11,CCc1nc(CN2CCCN(C(=O)c3ccccc3)CC2)cs1,5.45
12,CCCC(=O)N1CCC(Nc2ncc(Br)cn2)CC1,-8.622
13,CC(C)NC(=O)c1ccc2nnc(C3CCN(C(=O)NC(C)C)C3)n2c1 (stereo unspecified),5.911
14,CC(O)(CNC(=O)NCc1cccc(-n2cncn2)c1)c1ccco1 (stereo unspecified),22.01
15,CCOCC1CN(S(=O)(=O)C2CC2)Cc2ncn(CC3CC3)c21 (stereo unspecified),93.99
16,Cc1nccc(C2CN(S(=O)(=O)N(C)C)C2)n1,92.05
17,CN1C[C@@H](F)[C@@H](OCc2nc3ccccc3[nH]2)C1,-2.12
18,C[C@H]1C[C@H]2CN(C(=O)c3ccncn3)CC[C@H]2O1,2.98
19,Cc1nc(NS(=O)(=O)c2ccc(F)c(Br)c2)no1,-14.77
20,O=C(CN(Cc1cccnc1)CC1CCCO1)Nc1ccc(F)cc1 (stereo unspecified),-1.761
21,Cc1cccc(C2CCCCCN2Cc2cn(C)nc2C)c1 (stereo unspecified),99.27

row,SMILES,Percent Effect [%]
1,CC(C(=O)NCCN1CCCCCC1)n1cncn1 (stereo unspecified),6.754
2,CCCc1nc(CN2CCCCC2Cn2cncn2)cs1 (stereo unspecified),92.11
3,Cc1[nH]ccc1C(=O)N(Cc1ccc(O)cc1)CC1CC1,16.53
4,Cn1nccc1CNC(=O)Nc1cc(C(F)(F)F)c[nH]c1=O,-6.749
5,Cc1[nH]c(-c2ccccc2)nc1C(=O)N1CC[C@H](CO)[C@@H](O)C1,5.886
6,CS(=O)(=O)NCc1ccc(NC(=O)CC2=CCCCC2)cc1,0.7476
7,Cc1cc(N(C)Cc2c(C)noc2C)n2nc(C)c(C)c2n1,-2.032
8,CNC(=O)N1CCC2(COCc3c(C)nc(NCc4ccco4)nc32)C1 (stereo unspecified),-16.5
9,Cc1ccc(C(=O)N2CCCc3c(c(=O)n(C)n3C)C2)o1,-7.196
10,COCCn1c(=O)n(Cc2cccc(F)c2F)c2cc(C(=O)O)ccc21,-6.581
11,O=C(CCn1c(=O)oc2ccccc21)NCC(O)c1ccccc1 (stereo unspecified),124.9
12,Cc1cccc(C2(CNC(=O)CCN3C(=O)CCC3=O)CCCC2)c1,3.863
13,CN(C)CCOCC1CN(Cc2ccncc2)Cc2nnn(C)c21.O=C(O)C(F)(F)F.O=C(O)C(F)(F)F.O=C(O)C(F)(F)F (stereo unspecified),96.02
14,CC(C)NC(=O)CCNC(=O)c1c(Br)c2ccccc2n1C,2.193
15,CC(C)=CCCC(C)CN1CCC(n2cc(CO)nn2)CC1 (stereo unspecified),-18.32
16,COCc1noc(Cn2ccc3ccccc3c2=O)n1,-17.57
17,C[S+]([O-])c1nncn1CC(=O)c1ccc2c(c1)CCC2 (stereo unspecified),-5.964
18,Cc1c[nH]c(CN2CCOC(c3ccc(Cl)c(Cl)c3)C2)c(C)c1=O (stereo unspecified),94.99
19,O=C(C1CCN(c2snc3ccccc23)CC1)N1CCCCCC1,0.1158
20,Cc1c(Br)cccc1NC(=O)N(C)CCO,-1.587
21,CCn1ccc(C(=O)N2CCCN(Cc3ccccc3F)CC2)cc1=O,-3.557

row,SMILES,Percent Effect [%]
1,CC(C)c1noc(CNc2cccc(-c3nnnn3C)c2)n1,-7.266
2,Cc1nnc(NC(=O)CN2CCOC(Cn3cccn3)C2)s1 (stereo unspecified),-11.4
3,O=C(CCc1ccc(Cl)cc1)N1CCC(O)(C(F)(F)F)C1 (stereo unspecified),8.106
4,COCCN1C[C@H]2CCN(C(C)=O)CC[C@H]2S1(=O)=O,-12.61
5,Cc1nc(N(C)C)nc(NCCc2ccccn2)c1C,85.61
6,CC(C)(CNC(=O)c1ccco1)CNC(=O)c1ccco1,-33.3
7,CC(=O)N1N=C(c2ccccc2)OC1C(=O)NCCc1ccc(Cl)cc1 (stereo unspecified),146.7
8,O=C(c1ccnc(-n2cnnc2)c1)N1CCCC2(CCOC2)C1 (stereo unspecified),13.33
9,COc1cc(CNCc2ccco2)ccc1OCCO.Cl,-24.56
10,Cc1cc(NCc2cc3n(n2)CCCN(C(=O)C2CCC2)C3)nc(N)n1,111.3
11,CN(CC1CCCO1)c1nc(-c2cccnc2)nc2c1CCNCC2 (stereo unspecified),-5.842
12,Cc1ccccc1C1(CNc2nnc(C)c(C)c2C#N)CCOCC1,10.33
13,CC1(Cc2cccnc2)NCCc2[nH]cnc21 (stereo unspecified),0.4171
14,N#Cc1cccc(CN2CCC3(CC(C(=O)NCC4CC4)=NO3)C2)c1 (stereo unspecified),-1.937
15,CCOC(=O)CN1CCC2(CC1)CC(=O)c1ccc3ccccc3c1O2,117.9
16,O=C1CC(NCc2ccc(Cl)s2)CN1Cc1cccc(F)c1 (stereo unspecified),20.87
17,CN(CC1CC1)C(=O)Cc1csc(-c2ncccn2)n1,-2.04
18,Cc1nccn1-c1ccc(NC(=O)C2CCCN2CC2CC2)cc1 (stereo unspecified),11.95
19,N#Cc1cnc2ccccc2c1N1CCC(C(=O)O)CC1,149.3

# Source: ChEMBL document CHEMBL3988442, “University of Dundee, Small-Polar-MMV Screening Library” (2021)
